Screens (PubChem)
Rows were chosen to be rich in hits. Some 4.2% of all compounds tested hit in one or more screens of this group.
TIM10 inh – growth inhibitors of isogenic TIM10 control yeast, primary screen, counter-screen for tim10-1 yeast inhibitor project, luminescence, uHTS. S. cerevisiae TIM10 strain growth, BacTiter-Glo luminescence, 24 h. AID 463195, 2010. hit rate 1.4% among 330,000. inhibition, % at 10 µM;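 active = inhibition of 40% or more at the single tested concentration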;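 also: wild-type TIM10 isogenic control strain grown at permissive 25 °C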
NALP3 yeast inh – NALP3 inflammasome inhibitors in reconstituted yeast, primary screen, luminescence, uHTS. hit rate 0.39% among 330,000. AID 2825, 2010. inhibition, % at 10 µM. Yeast reconstituted NLRP3/ASC/caspase-1, beta-gal luminescence, 24 h;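 active = inhibition of 50% or more; inactive = inhibition below 50%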;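 also: plate controls were induced DMSO wells for no effect and uninduced yeast grown without galactose for full effect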
NALP1 yeast inh – NALP1 inflammasome inhibitors in reconstituted yeast, colorimetric, S. cerevisiae, triplicate retest | inhibition, % at 10 µM | hit rate 0.61% among 280,000 | S. cerevisiae NALP1/ASC/caspase-1 growth, X-gal OD620, 72 h | AID 2071, 2009; in the data active = inhibition mostly above about 24%, no sharp cut-off; inactive = mostly below about 32%
tim10-1 inh – growth inhibitors of tim10-1 mutant yeast, primary screen, luminescence, uHTS; S. cerevisiae tim10-1 ts strain growth, BacTiter-Glo, 24 h; inhibition, % at 20 µM; hit rate 2.2% among 330,000;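 active = inhibition of at least 40%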;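 also: mutant grown at 25 °C; 0% = DMSO wells with yeast and 100% = wells holding no yeast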
tim23-1 inh – growth inhibitors of tim23-1 mutant yeast, primary screen, luminescence, uHTS | S. cerevisiae tim23-1 growth, BacTiter-Glo luminescence, 24 h | inhibition, % at 20 µM | hit rate 1.3% among 330,000 | AID 463212, 2010;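 active = growth inhibition of the mutant yeast at or above 50%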;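 also: temperature-sensitive mutant grown at 25 °C; plate controls were DMSO-treated mutant yeast for no effect and medium wells lacking yeast for full effect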
V-ATPase pHluor – regulators of yeast V-ATPase proton pumping, primary screen, pHLuorin cytosolic pH fluorescence | S. cerevisiae | response, % at 10 µM | hit rate 0.37% among 350,000 | AID 504577, 2011; in the data active = response mostly above about 7.3%, no sharp cut-off; inactive = mostly below about 5.4%; also: actives read high
tim23-1 conf – tim23-1 mutant yeast growth inhibitors, confirmation, luminescence, single concentration; shares compounds with tim23-1 inh; S. cerevisiae tim23-1 growth, BacTiter-Glo luminescence, 24 h; inhibition, % at 20 µM; hit rate 83% among 4,400; AID 463218, 2010;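 active = inhibition above about 39% in either of two replicate wells at 20 µM, limit read from the data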;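 also: temperature-sensitive tim23-1 mutant grown at 25 °C; 0% = DMSO wells with yeast and 100% = medium wells without yeast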
Numbers without * were called inactive; · = no result shown.

SMILES | TIM10 inh | NALP3 yeast inh | NALP1 yeast inh | tim10-1 inh | tim23-1 inh | V-ATPase pHluor | tim23-1 conf
CCCCC(CC(O)COCC(C)C)C(=O)NNC(=S)Nc1ccccc1 (stereo not drawn) | 1 | 12 | 22 | 23 | 14 | 4 | ·
COc1ccccc1C(=O)Nc1nnc(-c2ccc3c(c2)CCCC3)o1 | 39 | 27 | 30 | 25 | 52* | -1 | 56*
CCCCc1ccc(N/C(N)=N/c2nc(C)cc(C)n2)cc1 | -21 | 31 | 16 | -79 | -54 | 0 | ·
O=C(N/N=C/C=C/c1ccccc1)c1cccs1 | 33 | 23 | -2 | -2 | 42 | 0 | ·
CCCC(=O)NC(c1ccc(Cl)cc1)c1ccc2cccnc2c1O (stereo not drawn) | -23 | 12 | 1 | -4 | 60* | 0 | 60*
N#Cc1nc(-c2cccc3ccccc23)oc1NCC1CCCO1 (stereo not drawn) | 33 | 1 | 7 | 30 | 54* | 1 | 52*
O=C(Cc1ccc(Br)cc1)OCC(=O)c1ccc[nH]1 | 3 | 4 | · | -5 | 9 | 0 | ·
Cc1c([N+](=O)[O-])cnc(Sc2ccccc2)c1[N+](=O)[O-] | -12 | 15 | · | 27 | 75* | -1 | 73*
CC(C)(C)N1C(=O)c2ccc(C(=O)Nc3nccs3)cc2C1=O | 8 | 25 | 3 | 5 | 58* | 0 | 59*
CCC(C)Sc1cc(-c2nc3cc(C)ccn3c2NC2CCCCC2)ccc1OC (stereo not drawn) | 34 | 25 | · | 34 | 60* | 2 | 49*
O=C(Nc1cccc(NC(=O)c2ccco2)c1)c1cccc(Br)c1 | 7 | 13 | 7 | -10 | 58* | 4 | 60*
CC(/C=N/NC(=O)c1cccs1)=C\c1ccco1 | 23 | 18 | -3 | 6 | 64* | -1 | 71*
C/C(=N\Nc1ccc(C(=O)O)cc1)c1ccc(S(=O)(=O)NCc2ccco2)cc1 | 1 | -8 | 4 | 1 | 9 | 1 | ·
CC1Oc2cc3oc4c(O)c(O)ccc4c(=O)c3c(O)c2C1(C)C (stereo not drawn) | 17 | 11 | · | 34 | 69* | 0 | 70*
Cc1ccccc1-c1ocnc1C(=O)Nc1ccccc1NC(=O)c1ccccn1 | 35 | 17 | 9 | 34 | 50* | 1 | 49*
CCOC(=O)C1=C(N)Oc2cc(O)ccc2C1c1ccc(F)cc1F (stereo not drawn) | 23 | 11 | -15 | 12 | 56* | 0 | 59*
CC1CCc2c(c3ccccc3n2C(=O)CCl)C1 (stereo not drawn) | 31 | -14 | 8 | 39 | 69* | -2 | 56*
O=C(Nc1ccc2oc(-c3ccccc3)nc2c1)c1cccnc1 | 29 | 38 | 8 | 13 | 56* | -1 | 71*
Cc1ccc(C)c(C(=O)C(C)OC(=O)CN2C(=O)NC3(CC(C)CC(C)(C)C3)C2=O)c1 (stereo not drawn) | 10 | 16 | 0 | 16 | 10 | 3 | ·
COc1ccc(/C=C2/C(=O)N(c3ccccc3)N=C2C)cc1Br | 21 | 16 | 2 | 32 | 56* | 2 | 45*
Cc1ccc(C23CC4CC(CC(C(=O)NC(C)C(N)=O)(C4)C2)C3)cc1 (stereo not drawn) | 1 | 0 | 12 | 3 | 11 | 6 | ·
CC1=C(C(=O)N(C)C)CC(CC(=O)NCCc2ccccn2)C(=O)N1Cc1ccc(C(C)(C)C)cc1 (stereo not drawn) | · | · | · | · | · | 2 | ·
COc1ccccc1OCC(=O)Nc1cc(S(=O)(=O)N2CCOCC2)ccc1N1CCCCC1 | 18 | 12 | · | 20 | 33 | 6 | ·
C#CCOCCOCCOCCNc1nc(N2CCN(C(=O)CCCCCCCCCCNC(=O)Cn3cc(CCCCCN)nn3)CC2)nc(N2CCN(C(=O)CCCCCCCCCCNC(=O)[C@H](CO)n3cc(CCCCCN)nn3)CC2)n1 | 11 | 33 | · | 34 | 53* | 2 | 45*
Oc1ccc(Cl)cc1CNc1cnc2ccccc2c1 | 26 | 29 | -1 | -2 | 62* | 1 | 64*
SMILES | TIM10 inh | NALP3 yeast inh | NALP1 yeast inh | tim10-1 inh | tim23-1 inh | V-ATPase pHluor | tim23-1 conf
Cc1nnc(NC(=O)c2cccc(F)c2)s1 | 6 | 13 | -13 | 2 | 6 | -2 | ·
S=c1[nH]nc(-c2cccc(Cl)c2)n1/N=C/c1ccco1 | 18 | 15 | · | 29 | 30 | · | ·
Nc1nnc(SCCOc2ccc(Br)cc2)s1 | 12 | 21 | 9 | 21 | -13 | 4 | ·
COc1cc(NC(=O)C2CC(c3c(F)cccc3Cl)=NO2)c(OC)cc1Cl (stereo not drawn) | -4 | 25 | 15 | 12 | 26 | 0 | ·
O=[N+]([O-])c1cccc(/C=N/NC2=NCCCCC2)c1 | 4 | 20 | 41 | -11 | 5 | -2 | ·
COCCn1c(=S)[nH]c2cc(C(=O)NCCc3ccccc3)ccc2c1=O | 6 | -5 | -5 | -4 | -1 | -1 | ·
O=C(COC(=O)C12CC3CC(CC(Cl)(C3)C1)C2)Nc1ccccc1 | 13 | 13 | · | 0 | 54* | 3 | 46*
CS(=O)(=O)n1nc(OC(=O)c2cccs2)cc1N | 0 | -7 | 3 | 5 | 16 | 0 | ·
COc1ccc(-c2coc3cc(O)cc(O)c3c2=O)cc1OC | 14 | 10 | · | -2 | 4 | -2 | ·
COc1ccc(C2=COc3ccccc3C(=O)N2)cc1 | 8 | 32 | -8 | 11 | 14 | 3 | ·
CC1=CC[C@@]23CCCN2C(=O)CCC[C@H]3C1 | -5 | · | · | 13 | 89* | -1 | 7
O=C(O)c1cccc(N/N=C(\N=Nc2ccccc2)c2ccccc2)c1 | 3 | 26 | · | 34 | 53* | 1 | 46*
CC(C)(C)c1ccc(O)c(N=Cc2cc(Br)ccc2O)c1 | 15 | 26 | 9 | 12 | 69* | 2 | 35
C=CCc1cccc(/C=N/NC(=O)CNc2cccc3ccccc23)c1O | 19 | 24 | 26 | 27 | 57* | 2 | 73*
CSC1=N/C(=C\c2ccc(C)cc2)C(=O)S1 | 9 | 16 | 7 | 29 | 61* | -2 | 56*
Cc1cc(C)n2nc(C)c(-c3ccc(Cl)cc3)c2n1 | 14 | 6 | -24 | 16 | 52* | 0 | 30
CCC(=O)NC(c1ccc(OC)c(OC)c1)c1cc(Cl)c2cccnc2c1O (stereo not drawn) | · | · | 3 | · | · | 0 | ·
Cc1ccc(-c2nc3c(c(=O)c4ccccc4n3C)c(=O)n2Cc2ccco2)cc1 | 30 | 10 | 20 | 6 | 53* | -3 | 46*
CNc1ccc(Oc2nc([N+](=O)[O-])nn2C)cc1 | -19 | -1 | 3 | 15 | -1 | 3 | ·
c1ccc(-c2nc3ccccc3[nH]2)cc1 | 22 | 48 | 5 | -15 | 50* | 0 | 46*
CC1=CC2(C)NC(=O)C(C)C12 (stereo not drawn) | · | · | · | · | · | -1 | ·
O=C1OC[C@H](Cc2ccc3c(c2)OCO3)/C1=C\c1ccc2c(c1)OCO2 | -7 | 23 | · | 19 | 23 | -2 | ·
COc1ccc(OC)c(C(=O)COC(=O)c2ccc([N+](=O)[O-])o2)c1 | 21 | 24 | · | 23 | 55* | 0 | 57*
